Experimental data from ChEMBL document CHEMBL1961873, “Compounds: GSK PKIS; Assays: Nanosyn kinase panel” (2012).

Tests used:
[1] = biological target: Sphingosine kinase 1 (Homo sapiens) (UniProt Q9NYA1); conditions: at 1 µM;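 also: mean SPHK1 inhibition value reported from the GSK PKIS kinase panel screen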
[2] = biological target: T1, Sphingosine kinase 2 (Homo sapiens) (UniProt Q9NRA0); conditions: at 0.1 µM
T1 sequence (whole entry): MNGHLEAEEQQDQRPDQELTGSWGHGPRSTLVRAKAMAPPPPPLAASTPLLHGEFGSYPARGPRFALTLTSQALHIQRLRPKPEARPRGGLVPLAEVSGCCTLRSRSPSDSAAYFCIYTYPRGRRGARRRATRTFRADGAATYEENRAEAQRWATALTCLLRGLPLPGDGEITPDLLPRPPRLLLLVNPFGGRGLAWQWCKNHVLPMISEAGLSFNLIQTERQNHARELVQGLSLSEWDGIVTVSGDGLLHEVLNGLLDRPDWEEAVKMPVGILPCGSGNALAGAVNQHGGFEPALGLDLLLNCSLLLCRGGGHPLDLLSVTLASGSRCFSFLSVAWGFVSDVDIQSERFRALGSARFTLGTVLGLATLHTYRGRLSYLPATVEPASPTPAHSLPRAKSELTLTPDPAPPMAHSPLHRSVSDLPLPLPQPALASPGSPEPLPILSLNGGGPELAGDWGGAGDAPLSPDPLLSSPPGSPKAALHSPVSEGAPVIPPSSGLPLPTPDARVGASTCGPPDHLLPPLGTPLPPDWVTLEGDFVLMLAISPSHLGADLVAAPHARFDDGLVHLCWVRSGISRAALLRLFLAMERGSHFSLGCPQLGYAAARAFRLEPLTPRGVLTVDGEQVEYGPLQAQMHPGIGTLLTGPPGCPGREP

[3] = biological target: T1, Sphingosine kinase 2 (Homo sapiens); conditions: at 1 µM
[4] = biological target: Casein kinase II subunit alpha (Homo sapiens) (UniProt P68400); conditions: at 0.1 µM
[5] = biological target: Casein kinase II subunit alpha (Homo sapiens) (UniProt P68400); conditions: at 1 µM
[6] = biological target: T2, Inhibitor of nuclear factor kappa-B kinase subunit alpha (Homo sapiens) (UniProt O15111); conditions: at 0.1 µM
T2 sequence (whole entry): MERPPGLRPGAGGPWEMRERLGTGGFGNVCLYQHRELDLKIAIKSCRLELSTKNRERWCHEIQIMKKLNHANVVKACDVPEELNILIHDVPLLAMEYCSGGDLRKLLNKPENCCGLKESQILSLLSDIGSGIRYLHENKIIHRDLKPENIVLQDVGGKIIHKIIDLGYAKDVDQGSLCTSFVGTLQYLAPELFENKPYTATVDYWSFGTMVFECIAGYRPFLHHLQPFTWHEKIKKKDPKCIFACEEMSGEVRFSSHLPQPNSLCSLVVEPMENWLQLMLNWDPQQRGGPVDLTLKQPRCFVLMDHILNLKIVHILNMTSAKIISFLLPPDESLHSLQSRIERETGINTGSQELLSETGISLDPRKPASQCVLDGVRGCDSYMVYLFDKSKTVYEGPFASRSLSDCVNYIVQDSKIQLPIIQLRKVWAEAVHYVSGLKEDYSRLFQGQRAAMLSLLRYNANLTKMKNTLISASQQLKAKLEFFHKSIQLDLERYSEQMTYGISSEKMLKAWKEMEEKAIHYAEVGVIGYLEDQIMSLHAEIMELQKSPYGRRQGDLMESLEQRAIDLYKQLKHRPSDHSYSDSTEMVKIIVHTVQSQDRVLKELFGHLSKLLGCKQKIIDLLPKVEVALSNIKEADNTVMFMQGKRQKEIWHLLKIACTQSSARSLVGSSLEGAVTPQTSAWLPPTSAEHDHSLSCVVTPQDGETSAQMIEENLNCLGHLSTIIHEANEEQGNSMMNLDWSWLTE

[7] = biological target: T2, Inhibitor of nuclear factor kappa-B kinase subunit alpha (Homo sapiens); conditions: at 1 µM
[8] = biological target: T3, Inhibitor of nuclear factor kappa-B kinase subunit beta (Homo sapiens) (UniProt O14920); conditions: at 0.1 µM
T3 sequence (whole entry): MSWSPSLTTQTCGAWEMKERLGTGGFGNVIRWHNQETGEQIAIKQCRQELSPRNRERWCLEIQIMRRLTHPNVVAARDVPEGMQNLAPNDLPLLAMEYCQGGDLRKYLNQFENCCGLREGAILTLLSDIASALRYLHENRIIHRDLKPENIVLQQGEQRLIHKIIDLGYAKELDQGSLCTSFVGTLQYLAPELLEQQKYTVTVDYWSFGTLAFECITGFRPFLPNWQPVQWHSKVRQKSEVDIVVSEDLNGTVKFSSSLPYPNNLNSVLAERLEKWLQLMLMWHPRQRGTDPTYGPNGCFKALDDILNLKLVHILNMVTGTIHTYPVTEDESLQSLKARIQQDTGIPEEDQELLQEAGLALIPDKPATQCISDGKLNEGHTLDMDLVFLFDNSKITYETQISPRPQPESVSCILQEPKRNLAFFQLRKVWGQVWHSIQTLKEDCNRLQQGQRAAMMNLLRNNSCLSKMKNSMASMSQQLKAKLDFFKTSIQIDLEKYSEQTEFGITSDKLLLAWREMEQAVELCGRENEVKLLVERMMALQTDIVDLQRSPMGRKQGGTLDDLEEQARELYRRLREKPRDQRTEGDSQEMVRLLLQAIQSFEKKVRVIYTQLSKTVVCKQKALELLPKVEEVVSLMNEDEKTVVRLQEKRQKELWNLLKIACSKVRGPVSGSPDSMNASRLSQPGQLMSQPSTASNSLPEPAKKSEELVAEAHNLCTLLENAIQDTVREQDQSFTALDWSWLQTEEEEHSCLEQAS

[9] = biological target: T3, Inhibitor of nuclear factor kappa-B kinase subunit beta (Homo sapiens); conditions: at 1 µM
[10] = biological target: T4, Inhibitor of nuclear factor kappa-B kinase subunit epsilon (Homo sapiens) (UniProt Q14164); conditions: at 0.1 µM
T4 sequence (whole entry): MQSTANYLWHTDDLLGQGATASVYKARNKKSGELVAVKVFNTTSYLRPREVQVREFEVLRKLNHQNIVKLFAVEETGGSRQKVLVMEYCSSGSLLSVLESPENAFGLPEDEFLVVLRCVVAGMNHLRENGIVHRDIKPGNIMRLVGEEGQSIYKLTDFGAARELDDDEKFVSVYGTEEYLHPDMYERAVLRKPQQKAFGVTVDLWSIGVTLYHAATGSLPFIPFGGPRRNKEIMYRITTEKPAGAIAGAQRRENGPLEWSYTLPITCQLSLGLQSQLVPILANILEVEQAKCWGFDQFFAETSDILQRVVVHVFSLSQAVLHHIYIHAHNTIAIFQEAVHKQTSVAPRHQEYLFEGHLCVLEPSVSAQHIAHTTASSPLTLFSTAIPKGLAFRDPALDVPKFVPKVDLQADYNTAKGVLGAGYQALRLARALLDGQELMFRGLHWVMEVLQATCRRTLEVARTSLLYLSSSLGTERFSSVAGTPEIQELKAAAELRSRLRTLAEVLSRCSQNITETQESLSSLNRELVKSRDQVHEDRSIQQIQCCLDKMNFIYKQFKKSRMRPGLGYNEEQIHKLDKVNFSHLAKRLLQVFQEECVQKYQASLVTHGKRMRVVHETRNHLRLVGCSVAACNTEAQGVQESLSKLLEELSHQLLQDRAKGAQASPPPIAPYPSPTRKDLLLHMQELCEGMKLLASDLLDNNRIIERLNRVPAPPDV

[11] = biological target: T4, Inhibitor of nuclear factor kappa-B kinase subunit epsilon (Homo sapiens); conditions: at 1 µM
[12] = biological target: T5, Serine/threonine-protein kinase Nek1 (Homo sapiens) (UniProt Q96PY6); conditions: at 0.1 µM
T5 sequence (whole entry): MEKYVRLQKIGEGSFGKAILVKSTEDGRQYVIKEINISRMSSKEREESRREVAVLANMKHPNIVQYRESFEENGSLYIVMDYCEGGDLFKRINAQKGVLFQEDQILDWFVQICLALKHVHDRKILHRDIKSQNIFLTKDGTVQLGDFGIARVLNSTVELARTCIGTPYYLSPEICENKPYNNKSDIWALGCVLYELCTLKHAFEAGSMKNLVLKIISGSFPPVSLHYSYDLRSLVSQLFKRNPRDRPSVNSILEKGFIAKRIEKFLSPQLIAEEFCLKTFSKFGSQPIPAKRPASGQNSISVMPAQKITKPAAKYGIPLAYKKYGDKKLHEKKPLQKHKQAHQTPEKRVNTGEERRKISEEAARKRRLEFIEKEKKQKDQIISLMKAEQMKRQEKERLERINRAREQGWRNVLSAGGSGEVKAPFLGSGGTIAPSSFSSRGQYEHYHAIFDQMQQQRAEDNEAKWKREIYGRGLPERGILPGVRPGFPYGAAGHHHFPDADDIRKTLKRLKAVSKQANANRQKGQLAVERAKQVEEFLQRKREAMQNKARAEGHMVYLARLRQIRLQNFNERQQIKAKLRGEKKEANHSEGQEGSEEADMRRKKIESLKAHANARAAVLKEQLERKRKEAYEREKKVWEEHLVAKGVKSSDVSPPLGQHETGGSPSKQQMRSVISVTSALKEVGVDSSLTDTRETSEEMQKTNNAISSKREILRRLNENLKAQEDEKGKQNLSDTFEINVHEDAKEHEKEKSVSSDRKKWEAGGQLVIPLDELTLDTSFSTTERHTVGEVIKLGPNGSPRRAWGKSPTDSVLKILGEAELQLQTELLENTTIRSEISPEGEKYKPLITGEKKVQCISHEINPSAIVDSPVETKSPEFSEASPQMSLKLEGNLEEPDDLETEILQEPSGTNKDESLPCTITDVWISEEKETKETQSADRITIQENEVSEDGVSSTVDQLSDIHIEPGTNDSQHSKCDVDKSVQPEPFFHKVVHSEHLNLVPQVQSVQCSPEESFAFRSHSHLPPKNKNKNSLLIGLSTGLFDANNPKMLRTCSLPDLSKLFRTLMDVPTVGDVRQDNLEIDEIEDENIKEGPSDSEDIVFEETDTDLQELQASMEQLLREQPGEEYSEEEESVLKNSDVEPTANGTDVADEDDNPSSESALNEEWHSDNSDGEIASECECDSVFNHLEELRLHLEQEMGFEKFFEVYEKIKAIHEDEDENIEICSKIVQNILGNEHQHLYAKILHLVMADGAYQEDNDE

[13] = biological target: T5, Serine/threonine-protein kinase Nek1 (Homo sapiens); conditions: at 1 µM
[14] = biological target: T6, Serine/threonine-protein kinase Nek2 (Homo sapiens) (UniProt P51955); conditions: at 0.1 µM
T6 sequence (whole entry): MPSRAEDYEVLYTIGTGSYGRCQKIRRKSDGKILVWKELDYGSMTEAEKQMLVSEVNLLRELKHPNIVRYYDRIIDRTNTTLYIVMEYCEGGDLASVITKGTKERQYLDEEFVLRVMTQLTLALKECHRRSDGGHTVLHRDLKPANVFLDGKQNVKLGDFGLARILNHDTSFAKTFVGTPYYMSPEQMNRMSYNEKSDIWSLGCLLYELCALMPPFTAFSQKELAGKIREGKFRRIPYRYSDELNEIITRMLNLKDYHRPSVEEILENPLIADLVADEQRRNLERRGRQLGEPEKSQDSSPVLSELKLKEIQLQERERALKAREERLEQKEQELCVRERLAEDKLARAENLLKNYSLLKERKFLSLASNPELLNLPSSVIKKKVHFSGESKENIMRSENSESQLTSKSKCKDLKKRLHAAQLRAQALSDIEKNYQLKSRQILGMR

[15] = biological target: T6, Serine/threonine-protein kinase Nek2 (Homo sapiens); conditions: at 1 µM
[16] = biological target: Serine/threonine-protein kinase Nek6 (Homo sapiens) (UniProt Q9HC98); conditions: at 0.1 µM
[17] = biological target: Serine/threonine-protein kinase Nek6 (Homo sapiens) (UniProt Q9HC98); conditions: at 1 µM
[18] = biological target: Serine/threonine-protein kinase Nek7 (Homo sapiens) (UniProt Q8TDX7); conditions: at 0.1 µM
[19] = biological target: Serine/threonine-protein kinase Nek7 (Homo sapiens) (UniProt Q8TDX7); conditions: at 1 µM
[20] = biological target: T7, Serine/threonine-protein kinase Nek9 (Homo sapiens) (UniProt Q8TD19); conditions: at 0.1 µM;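 also: reported value is the mean percent inhibition of NEK9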
T7 sequence (whole entry): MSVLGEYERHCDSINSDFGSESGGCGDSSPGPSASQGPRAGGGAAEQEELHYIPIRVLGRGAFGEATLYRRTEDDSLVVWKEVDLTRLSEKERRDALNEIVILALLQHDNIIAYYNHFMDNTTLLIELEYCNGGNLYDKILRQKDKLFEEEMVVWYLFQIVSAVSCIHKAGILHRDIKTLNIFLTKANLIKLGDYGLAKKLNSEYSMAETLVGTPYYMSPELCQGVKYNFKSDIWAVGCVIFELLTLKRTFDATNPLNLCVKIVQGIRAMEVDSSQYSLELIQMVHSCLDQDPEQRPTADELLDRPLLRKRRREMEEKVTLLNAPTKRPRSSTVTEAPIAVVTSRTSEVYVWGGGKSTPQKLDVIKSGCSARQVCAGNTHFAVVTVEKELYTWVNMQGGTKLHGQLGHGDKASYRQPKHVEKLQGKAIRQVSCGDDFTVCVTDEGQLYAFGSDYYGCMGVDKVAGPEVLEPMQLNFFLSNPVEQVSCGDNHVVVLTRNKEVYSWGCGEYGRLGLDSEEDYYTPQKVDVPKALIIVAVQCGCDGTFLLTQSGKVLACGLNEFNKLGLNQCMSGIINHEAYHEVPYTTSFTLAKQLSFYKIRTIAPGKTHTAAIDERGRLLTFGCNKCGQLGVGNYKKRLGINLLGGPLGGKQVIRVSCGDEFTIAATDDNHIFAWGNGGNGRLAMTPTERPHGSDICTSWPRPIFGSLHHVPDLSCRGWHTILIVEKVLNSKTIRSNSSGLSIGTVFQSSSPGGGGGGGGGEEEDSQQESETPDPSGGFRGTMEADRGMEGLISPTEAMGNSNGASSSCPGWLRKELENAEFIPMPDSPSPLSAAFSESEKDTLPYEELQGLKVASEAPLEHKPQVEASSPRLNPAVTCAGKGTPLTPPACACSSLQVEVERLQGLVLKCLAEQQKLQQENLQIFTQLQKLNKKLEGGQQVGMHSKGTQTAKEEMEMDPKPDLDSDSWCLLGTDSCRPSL

Sequence of Casein kinase II subunit alpha (Homo sapiens) (P68400 whole entry, looked up): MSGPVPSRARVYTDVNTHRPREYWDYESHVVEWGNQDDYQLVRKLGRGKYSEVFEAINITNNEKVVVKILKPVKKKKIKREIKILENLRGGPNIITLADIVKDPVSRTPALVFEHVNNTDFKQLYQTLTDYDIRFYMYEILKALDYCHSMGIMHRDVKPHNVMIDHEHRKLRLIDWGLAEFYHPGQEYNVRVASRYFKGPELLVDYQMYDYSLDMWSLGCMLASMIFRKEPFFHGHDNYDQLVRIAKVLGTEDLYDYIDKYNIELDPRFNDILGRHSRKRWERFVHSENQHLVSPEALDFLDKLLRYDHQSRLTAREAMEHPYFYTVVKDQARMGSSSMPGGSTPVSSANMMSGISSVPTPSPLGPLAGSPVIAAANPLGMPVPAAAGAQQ
Sequence of Serine/threonine-protein kinase Nek7 (Homo sapiens) (Q8TDX7 whole entry, looked up): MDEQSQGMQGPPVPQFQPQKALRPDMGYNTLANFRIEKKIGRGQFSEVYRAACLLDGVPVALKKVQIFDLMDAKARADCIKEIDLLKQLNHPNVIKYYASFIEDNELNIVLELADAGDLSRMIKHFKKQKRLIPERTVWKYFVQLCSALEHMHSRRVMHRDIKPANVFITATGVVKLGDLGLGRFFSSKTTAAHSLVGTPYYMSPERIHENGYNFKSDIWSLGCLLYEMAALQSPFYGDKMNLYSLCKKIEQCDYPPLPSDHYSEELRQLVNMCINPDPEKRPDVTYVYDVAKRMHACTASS
Sequence of Serine/threonine-protein kinase Nek6 (Homo sapiens) (Q9HC98 whole entry): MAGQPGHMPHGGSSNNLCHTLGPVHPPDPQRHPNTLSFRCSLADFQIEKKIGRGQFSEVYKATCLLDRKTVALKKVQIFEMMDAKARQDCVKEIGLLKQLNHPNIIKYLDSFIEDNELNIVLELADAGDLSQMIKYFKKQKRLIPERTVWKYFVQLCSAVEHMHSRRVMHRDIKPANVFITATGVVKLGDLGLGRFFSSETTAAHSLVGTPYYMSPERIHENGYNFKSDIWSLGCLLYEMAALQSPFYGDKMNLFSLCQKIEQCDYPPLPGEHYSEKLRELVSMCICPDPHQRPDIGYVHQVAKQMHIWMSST
Sequence of Sphingosine kinase 1 (Homo sapiens) (Q9NYA1 whole entry): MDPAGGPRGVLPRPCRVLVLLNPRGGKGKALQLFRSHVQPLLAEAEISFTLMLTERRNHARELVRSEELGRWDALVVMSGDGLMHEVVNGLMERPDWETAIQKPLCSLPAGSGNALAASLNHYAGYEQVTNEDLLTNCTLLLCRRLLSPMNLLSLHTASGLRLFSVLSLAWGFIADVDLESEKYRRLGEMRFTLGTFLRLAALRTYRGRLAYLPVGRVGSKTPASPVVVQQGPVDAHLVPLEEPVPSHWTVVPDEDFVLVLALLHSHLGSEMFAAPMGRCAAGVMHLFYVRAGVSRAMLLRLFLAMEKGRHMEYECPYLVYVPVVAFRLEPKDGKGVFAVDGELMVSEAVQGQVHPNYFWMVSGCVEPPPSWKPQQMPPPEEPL

SMILES | inhibition [1] [%] | inhibition [2] [%] | inhibition [3] [%] | inhibition [4] [%] | inhibition [5] [%] | inhibition [6] [%] | inhibition [7] [%] | inhibition [8] [%] | inhibition [9] [%] | inhibition [10] [%] | inhibition [11] [%] | inhibition [12] [%] | inhibition [13] [%] | inhibition [14] [%] | inhibition [15] [%] | inhibition [16] [%] | inhibition [17] [%] | inhibition [18] [%] | inhibition [19] [%] | inhibition [20] [%]
CCn1c(-c2nonc2N)nc2c(C#CC(C)(C)O)nc(CN3CCCC3)cc21 | 0.08 | 2.01 | 1.13 | -0.41 | 0.78 | -1.06 | 0.78 | -1.14 | -3.01 | 5.75 | 30 | 0.5 | 2.97 | -0.01 | 1.09 | 1.01 | -0.68 | 2.37 | 0.41 | -0.93
CN(C)c1cc2c(Nc3ccc4nc(Cc5ccccc5)[nH]c4c3)ncnc2cn1 | -4.39 | -0.89 | -0.82 | 3.31 | 1.45 | 9.26 | 9.4 | 7.48 | 6.68 | 17.5 | 16.6 | 2.45 | 3.05 | 6.53 | 8.34 | 3.19 | -0.04 | 6.44 | 4.66 | 14.3
